PubChem BioAssay (NCI)
The panel holds about 83,000 compounds, 20% with a hit somewhere; the sample as a whole holds those more often.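 A percent growth of 40 corresponds to 60% growth inhibition; 0 means no net growth; -100 means all cells died. Active threshold: below 10.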 Calls of active or inactive are those of the source.

What was measured:
Assay in all cases: NCI-60 one-dose screen, 48 h (100 = growth as untreated, 0 = no growth, -100 = all killed)
Settings in all cases: 10 µM unless noted
SR leukemia = tested on: SR leukemia
RPMI-8226 leukemia = tested on: RPMI-8226 leukemia
OVCAR-5 ovarian = tested on: OVCAR-5 ovarian
OVCAR-4 ovarian = tested on: OVCAR-4 ovarian
SK-OV-3 ovarian = tested on: SK-OV-3 ovarian
IGROV1 ovarian = tested on: IGROV1 ovarian
OVCAR-3 ovarian = tested on: OVCAR-3 ovarian
HS 578T breast = tested on: HS 578T breast
NCI/ADR-RES ovarian = tested on: NCI/ADR-RES ovarian
OVCAR-8 ovarian = tested on: OVCAR-8 ovarian

Measured: growth

CO[C@H](C(=O)[C@@H](O)[C@@H](C)O)[C@@H]1Cc2cc3cc(O[C@H]4C[C@@H](O[C@H]5C[C@@H](O)[C@H](O)C(C)O5)[C@H](O)C(C)(O)O4)cc(O)c3c(O)c2C(=O)[C@H]1O[C@H]1C[C@@H](O[C@H]2C[C@@H](O[C@H]3C[C@@H](OC)[C@H](O)C(C)O3)[C@@H](O)C(C)O2)[C@H](O)C(C)O1 (some centres not stated)
inactive: SR leukemia 24% | RPMI-8226 leukemia 26.7% | OVCAR-5 ovarian 21% | OVCAR-4 ovarian 42.2% | SK-OV-3 ovarian 17.3% | IGROV1 ovarian 32.6% | OVCAR-3 ovarian 21.7% | HS 578T breast 26.4% | NCI/ADR-RES ovarian 102%

Cc1n[nH]c2ccc(Br)cc2c1=O
inactive: SR leukemia 100% | RPMI-8226 leukemia 98.1% | OVCAR-5 ovarian 102% | OVCAR-4 ovarian 125% | SK-OV-3 ovarian 98.6% | IGROV1 ovarian 99.6% | OVCAR-3 ovarian 109% | HS 578T breast 101% | NCI/ADR-RES ovarian 110%

C=CC(=O)Nc1ccc(Oc2nccc(Nc3nnc(-c4ccc(C)cc4)s3)n2)cc1
inactive: SR leukemia 36.2% | RPMI-8226 leukemia 61.8% | OVCAR-5 ovarian 105% | OVCAR-4 ovarian 99% | SK-OV-3 ovarian 78% | IGROV1 ovarian 62.5% | OVCAR-3 ovarian 43% | HS 578T breast 67.4% | NCI/ADR-RES ovarian 59.1%

COc1cc(NC(=O)c2cncnc2Nc2ccc3c(ccn3Cc3ccccn3)c2)cc(OC)c1
active: OVCAR-3 ovarian 9.55%
inactive: SR leukemia 12.9% | OVCAR-8 ovarian 65.8% | OVCAR-5 ovarian 76.6% | OVCAR-4 ovarian 78.4% | SK-OV-3 ovarian 57.9% | IGROV1 ovarian 45.4% | HS 578T breast 35.2% | NCI/ADR-RES ovarian 35%

O=C1/C(=C/c2ccc(O)c(O)c2)COc2ccc(-c3ccccc3)cc21
active: SR leukemia -20% | IGROV1 ovarian -13.1%
inactive: OVCAR-8 ovarian 26.5% | OVCAR-5 ovarian 50.6% | OVCAR-4 ovarian 26.6% | SK-OV-3 ovarian 81.1% | OVCAR-3 ovarian 20.2% | HS 578T breast 15% | NCI/ADR-RES ovarian 19.2%

COC(=O)c1c2c(n3ccccc13)C(=O)c1ccccc1C2=O
inactive: SR leukemia 38.7% | OVCAR-4 ovarian 77.3% | SK-OV-3 ovarian 94.8% | IGROV1 ovarian 57.5% | OVCAR-3 ovarian 55.7% | HS 578T breast 73.7% | NCI/ADR-RES ovarian 65.4%
